Screening results (PubChem BioAssay)
Methyltransferases = Primary Screen for Target Class Profiling of Small Molecule Inhibitors of Methyltransferases; purified enzyme, MTase-Glo SAH luminescence; hits give low values; calls only at 40 µM; 25,000 tested, 3.9% active; AID 1745853, 2022; call rule not given here
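Each enzyme was reacted with SAM and its substrate, with compounds tested once at 40 uM; SAH formed was read by MTase-Glo luminescence.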
An asterisk follows results filed as active; i = inactive; + = active, no number; ! = not confirmed by another sample. Only a selection was taken, and hits are over-represented in it overall. % is scaled to controls: 0 for no effect and ±100 for the full control effect.

SMILES | Methyltransferases
COC[C@@H]1CCCN1Cc1cc2cc3c(cc2[nH]c1=O)OCO3 | i
CC(=O)N1CCCC(c2[nH]ccc2C(=O)NCc2cc(C)nn2C)C1 (stereo not drawn) | i
Cc1cc(O)c(-c2ccc([C@@H](C)CN(C)C)cc2)c2c1[nH]c(=O)c1sccc12 | +
COc1ccc(CCNc2ncnc3c2CN(C2CCC2)C(=O)N(C)C3)cc1 | i
CCOC(=O)C1CCN(c2nc3c(S(=O)(=O)c4ccc(Br)cc4)nnn3c3ccccc23)CC1 | i
O=C(C(=O)N1CCc2[nH]nc(-c3ccccc3F)c2C1)c1ccco1 | i
Fc1ccc2c(c1)C1C=CCC1C(c1ccc(Cl)cc1)N2 (stereo not drawn) | i
C=C1CC/C=C(/CO)C(=O)C[C@@H]2[C@@H]1C[C@@]2(C)COC(C)=O | +
COc1ccccc1CNC(=O)C1(C)Cn2cnc(C(=O)NCc3ccc(F)cc3)c2C(=O)N1C1CC1 (stereo not drawn) | i
O=C(/C=C/c1ccc(O)cc1)OC[C@H]1O[C@@H](O/C(=C\c2ccccc2)C(=O)O)[C@H](O)[C@@H](O)[C@@H]1O | i
CCOc1ccccc1CNC(=O)CCn1ccc2cc(S(=O)(=O)N3CCC(C)CC3)ccc21 | i
O=c1c(-c2ccc(O)cc2)coc2cc(O)cc(O)c12 | i
Cc1noc([C@H]2CCN(S(C)(=O)=O)C[C@H]2NC(=O)C2CC2)n1 | i
COc1cccc(S(=O)(=O)N2C[C@@H](C)[C@](O)(C3CCC3)C2)c1 | i
CCOCCCN1C(=O)c2ccc(-c3ccco3)n2CC1(C)C(=O)NC1CCCCCCC1 (stereo not drawn) | i
CCOc1ccccc1CN1C(=O)c2cc3occc3n2CC1(C)C(=O)NC1CCCCC1C (stereo not drawn) | i
COc1cccc(Cn2nc3n(C)c(=O)c4ccc(C(=O)NC5CCCCC5)cc4n3c2=O)c1 | i
CC(C)=CCC[C@](C)(O[C@@H]1O[C@H](CO[C@@H]2O[C@@H](CO)[C@H](O)[C@H]2O[C@@H]2OC[C@@H](O)[C@H](O)[C@H]2O)[C@@H](O)[C@H](O)[C@H]1O)[C@H]1CC[C@]2(C)[C@@H]1[C@H](O)CC1[C@@]3(C)CC[C@H](O[C@@H]4O[C@H](CO)[C@@H](O)[C@H](O)[C@H]4O[C@@H]4O[C@H](CO)[C@@H](O)[C@H](O)[C@H]4O)C(C)(C)C3CC[C@]12C (stereo partly drawn) | i
C=CCNC(=O)CCCc1nnc2n3nc(-c4ccccc4)nc3c3ccccc3n12 | i
CC(=O)OC1CC(=O)C2(C)C3CC4=C(OC(C)CC4=O)OC3(C)CCC2C1(C)C (stereo not drawn) | +
COc1ccc(CC(NC(C)=O)C(=O)O)cc1 (stereo not drawn) | +
COc1ccccc1OCCN1CC(COc2cccc3[nH]c4ccccc4c23)OCC1=O (stereo not drawn) | i
O=C(Nc1cccc(Cl)c1)N1CCn2cccc2C1Cc1ccccc1 (stereo not drawn) | i
CN1C(=O)c2cc(C(=O)NCCCN3CCCC3)nn2CC1(C)C(=O)NCc1ccc(F)cc1 (stereo not drawn) | i
CC(=O)c1c(C)nn(CCC(=O)N2CCC3(CC2)[C@H](O)C[C@@H]3O)c1C | i
SMILES | Methyltransferases
COc1cc(N2CCOCC2)ccc1NC(=O)c1csc(-c2cccnc2)n1 | i
CC1CCCCCCCc2cc(O)cc(O)c2C(=O)O1 (stereo not drawn) | +
CN(C)C[C@@H]1CN(S(C)(=O)=O)C[C@H]1NC(=O)CC1CCN(C)CC1 | i
COc1ccc(CNC(=O)c2sc(=S)n3c2[nH]c(=O)c2cc4c(cc23)OCO4)cc1 | i
CC1(C(=O)NC2CCCCCCC2)Cn2c(ccc2-c2ccco2)C(=O)N1Cc1cccnc1 (stereo not drawn) | i
CCOCCCN1C(=O)c2cc(-c3ccc(C(C)C)cc3)nn2CC1(C)C(=O)NC1CCCCC1 (stereo not drawn) | i
O=C(CCn1ccc2cc(S(=O)(=O)N3CCCCC3)ccc21)N1CCC(Cc2ccccc2)CC1 | i
CN(CC(=O)N(Cc1ccc(C2CCCCC2)cc1)c1ccc(C(=O)O)cc1)S(=O)(=O)c1c(F)c(F)c(F)c(F)c1F | +
CC(C)[C@H](CO)Nc1nc(Nc2ccc(C(=O)O)c(Cl)c2)c2ncn(C(C)C)c2n1 | i
CN1C(=O)c2cc(C(=O)NCc3ccccc3F)nn2CC1(C)C(=O)NC1CCCCCC1 (stereo not drawn) | i
C=C1C(=O)OC2CC(C)=C(C(C)CCCO[C@@H]3O[C@H](CO)[C@@H](O)[C@H](O)[C@H]3O)C(O)C12 (stereo partly drawn) | i
Cn1c(=O)c2ccc(C(=O)NC3CCCCC3)cc2n2c(=O)n(CC(=O)Nc3ccc(Cl)cc3)nc12 | i
O=C(Nc1ccc(F)cc1)c1cc2cccnn2n1 | i
COc1c(O)cc2c(c1O)[C@@H]1O[C@H](CO)[C@@H](O)[C@H](O)[C@H]1OC2=O | +
O=C(CCCCCCC(=O)Nc1ccccc1)NO | i
NC(=O)C1CCN(C(=O)CCCc2nnc3n4nc(-c5ccccc5)nc4c4ccccc4n23)CC1 | i
CC1=CC(=O)CC(C)(C)C1(O)CCC(C)O (stereo not drawn) | +
